Tau fibril FP – blocks human tau fibril formation measured by polarization; P10636; K18 P301L tau heparin fibrillization, Alexa594 FP, 6 h; Potency, µM (titrated, usually from 57.7 µM), hits mostly inhibitors; 0.39% of 280,000 active; AID 1468; further: nearly all actives have a fitted effect of over 55% in size
Target sequence (P10636 561-689 P618L limits assumed): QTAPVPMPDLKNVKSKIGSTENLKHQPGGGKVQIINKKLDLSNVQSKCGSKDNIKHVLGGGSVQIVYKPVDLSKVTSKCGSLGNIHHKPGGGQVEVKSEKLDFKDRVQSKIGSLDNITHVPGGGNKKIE
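Quantitative HTS format: compounds meet 15 uM recombinant K18 P301L tau and Alexa 594-tau tracer in 100 mM sodium acetate pH 7; 20 uM heparin triggers fibrillization at 37 C over 6 hr; FP gives the signal.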
Tau fluor cs – counter-screen for tau fibril formation inhibitors; tau K18 P301L Alexa594 fluorescence, heparin fibrillization; Potency, µM (titrated, usually from 57.7 µM); 0.93% of 280,000 active; AID 1463; further: nearly all actives have a fitted effect of over 55% in size
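Human K18 P301L tau (15 uM unlabeled plus 0.24 uM Alexa 594-labeled, final) in 100 mM sodium acetate pH 7 was mixed with compound and 20 uM heparin and incubated 6 hr at 37 C.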
Tau fibril ThT – tau fibrillization inhibition (ThT binding); Potency, µM (titrated, usually from 57.4 µM), hits mostly inhibitors; AID 1460; 2.1% of 270,000 active; recombinant tau K18 P301L (four-repeat tau fragment), heparin-induced fibrillization, ThT fluorescence; further: nearly all actives have a fitted effect of over 55% in size
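Heparin-induced fibrillization of the P301L-mutant K18 repeat-domain fragment of human tau was followed by ThT binding in quantitative high-throughput format.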
USP1-UAF1 inh – inhibitors of human USP1/UAF1 deubiquitinase | O94782 | 0.23% of 390,000 active | AID 743255 | Potency, µM (top dose mostly 57.1 µM), most hits filed as inhibitors | recombinant USP1/UAF1, Ub-Rhodamine cleavage fluorescence; further: nearly all actives have a fitted effect of over 60% in size
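High-throughput fluorogenic screen: 1nM USP1/UAF1 complex, Ub-Rho substrate 150nM final, 50mM HEPES pH 7.8 with 0.5mM EDTA, 0.1 mg/ml BSA, 1mM TCEP and 0.01% Tween-20.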
Coupling enz – counter-screen for Giardia aldolase inhibitors: coupling enzyme system. coupling enzyme system counterscreen, AmpLite Red fluorescence. activity change, negative = inhibition, % at 58.2 µM, hits read low. 0.67% of 290,000 active. AID 2472; in the data active means activity change below about -30%
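Final compound at 57.5 uM, incubated 10 min at RT with coupling enzyme reagent (glyceraldehyde-3-phosphate), then 20 min with substrate and AmpLite Red detection. Fluorescence read at 525/598 nm; tests interference with the coupling assay, not aldolase inhibition.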
Of the large screens only hits and unclear results are named; the others gave an inactive call; [ ] = remark or other dose. Sampled rows, rich in hits. Any-hit rate of the full collection: about 2.3%. Unless noted, the call rests on the fitted dose curve; in most records, active means well fitted curve in the direction sought with a large enough effect; inconclusive means small, poorly fitted or top-dose-only effect, or another doubt; inactive means no such curve, though single readings can be large; an effect the other way counts as inactive or inconclusive.

COc1ccc(/C=N/NC(=O)c2cccc([N+](=O)[O-])c2)cc1OC(=O)c1ccccc1	Tau fluor cs 11.2µM[quencher]
CC(=O)c1ccc(NC(=S)NCCc2cccc(Cl)c2)cc1	Tau fibril FP 25µM, Tau fluor cs inconclusive
CCOC(=O)COc1ccc2c(C#N)c3ccccn3c2c1	Coupling enz -60.4
Cc1nc2nncn2c(N2CCN(c3ccccc3)CC2)c1C	none (no result: Coupling enz)
CCCCOc1ccc(CNC(=O)CN2C(=O)CCn3nc(-c4cn(C)c5ccccc45)cc32)cc1	Tau fibril FP inconclusive (no result: Coupling enz)
CC(=O)Nc1ccc(C2C(=O)c3ccccc3C2=O)cc1	Tau fluor cs inconclusive, Tau fibril ThT inconclusive
COc1ccc(-n2nnnc2SCC(=O)Nc2ccccc2N2CCOCC2)cc1OC	Tau fibril ThT 10µM
CC(C(=O)NCc1ccc(Cl)cc1)n1ccc2cc(S(=O)(=O)N3CCCC3)ccc21 (centres undefined)	none (no result: Coupling enz)
O=C(/C=C/c1ccc(-c2ccccc2[N+](=O)[O-])o1)c1ccco1	Tau fluor cs inconclusive, Tau fibril ThT 18µM
O=C1NC(=S)S/C1=C\c1ccc(SCc2ccco2)o1	Tau fibril FP inconclusive, Tau fluor cs inconclusive, Tau fibril ThT 4.5µM, USP1-UAF1 inh inconclusive
Cc1ccc(C2NC(=O)c3c(sc4c3CCN(C)C4)N2)s1 (centres undefined)	Tau fibril FP inconclusive, Tau fibril ThT 14.1µM, USP1-UAF1 inh inconclusive
CCOc1cc(N2CCOCC2)c(OCC)cc1NC(=O)CSc1ncn[nH]1	Coupling enz -36
O=C(Nc1ccccc1C(=O)O)c1ccc2ccccc2n1	Coupling enz -40
Cc1oc2c(cc(NS(=O)(=O)c3ccc(F)cc3)c3ccccc32)c1C(=O)O	USP1-UAF1 inh inconclusive, Coupling enz -31 (no result: Tau fibril FP, Tau fluor cs, Tau fibril ThT)
CCCCc1ccc(NC(=S)Nc2ccc(Nc3ccc(OC)cc3)cc2)cc1	Tau fibril FP inconclusive, Tau fluor cs 7.9µM[quencher], Tau fibril ThT 8.9µM
Cc1ccnc(NC(=S)NC(=O)/C=C/c2ccco2)c1	Tau fibril ThT inconclusive
Cc1ccccc1OCC(=O)OCc1cc(=O)n2nc(C3CC3)sc2n1	none (no result: Coupling enz)
N#CC1=C2SCN(Cc3ccco3)CN2C(=O)CC1c1cccc2ccccc12 (centres undefined)	Tau fibril FP inconclusive, Tau fibril ThT 18µM
COc1ccccc1NC(=S)N1CCC(NC(=O)c2ccco2)CC1	none
CCOC(=O)c1ccc(NC(=O)c2cc3sccc3n2Cc2ccc(Cl)cc2)cc1	Tau fibril FP inconclusive, Tau fibril ThT inconclusive (no result: Coupling enz)
OCCCCNc1cccc2ccccc12	Tau fluor cs inconclusive, Tau fibril ThT inconclusive, USP1-UAF1 inh inconclusive, Coupling enz -41
O=C(O)c1cccc(N/N=C/c2ccc(OC(F)(F)F)cc2)c1	none (no result: Tau fibril FP, Tau fluor cs, Tau fibril ThT)
O=C(CN1C(=O)NC(Cc2c[nH]c3ccccc23)C1=O)Nc1cccc(S(=O)(=O)N2CCCCCC2)c1 (centres undefined)	Tau fluor cs 14µM[quencher]
CCOc1cc(/C=C/c2cc(C(F)(F)F)[nH]c(=O)n2)ccc1O	Tau fibril ThT 14µM
Cc1ccc(C(=O)N/C(=C\c2ccc(-c3ccccc3[N+](=O)[O-])o2)C(=O)NCCCN(C)C)cc1	USP1-UAF1 inh 28µM (no result: Tau fibril FP, Tau fluor cs, Tau fibril ThT)
CCN1C(=O)/C(=C\c2cccc(OC(=O)c3ccco3)c2)SC1=S	Coupling enz -38 (no result: Tau fibril FP, Tau fluor cs, Tau fibril ThT)
CN1CCN(S(=O)(=O)c2cc([N+](=O)[O-])ccc2N/N=C/c2ccc(Cl)cc2)CC1	none
CC(C)N(C(=O)Nc1ccc2nccnc2c1)C(C)C	Tau fibril ThT inconclusive, Coupling enz -39.5
CN(C)CCCNC(=O)/C(=C/c1ccc(-c2ccc([N+](=O)[O-])cc2)o1)NC(=O)c1ccccc1	none (no result: Tau fibril FP, Tau fluor cs, Tau fibril ThT)
COc1cc(/C=N/NC(=O)c2cccc([N+](=O)[O-])c2)ccc1OCc1ccccc1	Tau fibril FP inconclusive, Tau fluor cs 11.2µM[quencher], Tau fibril ThT inconclusive
COc1ccc(NC(=S)Nc2ccccc2)c(OC)c1	none
Cc1ccc(-c2noc(-c3nnn(CC(=O)Nc4ccc(C)cc4Cl)c3N)n2)cc1	none (no result: Coupling enz)
